# The antibiotic and cytotoxicity screens of Wong et al. (2023)
# The campaign covered roughly 39,000 compounds. About 1,500 (3.8%) were called active. The full list was thinned out, with actives kept by preference.
# Test system: HSkMC (human skeletal muscle cells)
# Test: cytotoxicity call (relative viability < 0.9)
# Conditions: 10 µM
row,Structure (SMILES),cytotoxicity call
1,C[C@H](CO)N1C[C@H](C)[C@@H](CN(C)S(=O)(=O)c2cn(C)cn2)Oc2ccc(NC(=O)CCC(F)(F)F)cc2CC1=O,inactive
2,O=C(C1=C[C@H](c2coc3ccccc3c2=O)C[C@H](OCCCCO)O1)N1CCN(Cc2ccc3c(c2)OCO3)CC1,inactive
3,COc1ccc(NC(=O)Nc2ccc3c(c2)C(=O)N([C@@H](C)CO)C[C@@H](C)[C@@H](CN(C)C(=O)NC2CCCCC2)OCCCC[C@H](C)O3)cc1,inactive
4,COc1ccc(NC(=O)Nc2ccc3c(c2)C(=O)N([C@@H](C)CO)C[C@H](C)[C@@H](CN(C)C(=O)Nc2ccc(C(F)(F)F)cc2)OCCCC[C@H](C)O3)cc1,inactive
5,C[C@@H]1CN([C@@H](C)CO)C(=O)Cc2cc(NC(=O)Nc3ccc4c(c3)OCO4)ccc2O[C@@H]1CN(C)Cc1ccc(C(F)(F)F)cc1,inactive
6,C[C@H]1CN([C@@H](C)CO)C(=O)c2cccc(NC(=O)Nc3ccccc3)c2O[C@H]1CN(C)Cc1ccc(C(=O)Nc2ccccc2N)cc1,active
7,COc1ccc(C[C@H](NC(=O)[C@H](C)NC(=O)CN2CCOCC2)C(=O)N[C@@H](Cc2ccccc2)C(=O)[C@@]2(C)CO2)cc1,active
8,Cn1c(Nc2ccc(C(F)(F)F)cc2)nc2cc(Oc3ccnc(-c4ncc(C(F)(F)F)[nH]4)c3)ccc21,active
9,Cc1ccc(S(=O)(=O)Nc2cccc3c2O[C@H](CN(C)CC2CC2)[C@H](C)CN([C@@H](C)CO)C3=O)cc1,inactive
10,C[C@@H]1CN([C@@H](C)CO)S(=O)(=O)c2ccc(C#Cc3ccccc3F)cc2O[C@H]1CN(C)C(=O)c1ccc2c(c1)OCO2,active
11,O=C(O)[C@@H]1CCCNC1,inactive
12,C[C@@H]1CN([C@@H](C)CO)C(=O)Cc2cc(NC(=O)CCCCCC(=O)Nc3ccccc3N)ccc2O[C@@H]1CN(C)Cc1ccc(Oc2ccccc2)cc1,inactive
13,CN(C)CCCCCCNC(=O)[C@@H]1C[C@@H]2C(=O)NCC(=O)N2[C@@H]1c1cccc(OCCO)c1,inactive
14,C[C@@H]1CN([C@H](C)CO)C(=O)c2cc(NS(=O)(=O)c3ccccc3)ccc2O[C@@H]1CN(C)S(=O)(=O)c1cccs1,inactive
15,C[C@@H]1CN([C@H](C)CO)C(=O)c2cc(NC(=O)c3ccccc3)ccc2O[C@@H](C)CCCCO[C@@H]1CN(C)Cc1ccc(Cl)c(Cl)c1,inactive
16,C[C@@H]1CN([C@H](C)CO)C(=O)Cc2cc(NC(=O)c3ccncc3)ccc2O[C@@H]1CN(C)S(=O)(=O)c1ccc(F)cc1,inactive
17,O=C1O[C@@H](c2ccccc2)[C@@H](c2ccccc2)N2[C@@H](c3ccc(OCCO)cc3)[C@]3(C(=O)Nc4ccc(C#CC5=CCCCC5)cc43)[C@@H](C(=O)NC[C@H](O)c3ccccc3)[C@H]12,inactive
18,Cc1ccc(S(=O)(=O)Nc2ccc3c(c2)C(=O)N([C@H](C)CO)C[C@@H](C)[C@H](CN(C)C(=O)Nc2ccc(F)cc2)OCCCC[C@H](C)O3)cc1,active
19,C[C@H](CO)N1C[C@H](C)[C@H](CN(C)C(=O)Nc2ccc(-c3ccccc3)cc2)OCc2ccccc2-c2c(n(C)c3ccccc23)C1=O,active
20,c1ccc(Nc2ncnc3cc(-c4ccccc4)sc23)cc1,inactive
21,CS(=O)(=O)N1[C@@H]2c3ccc(-c4ccc(F)cc4)c(=O)n3C[C@@H]2[C@@H](CO)[C@@H]1C(=O)O,inactive
22,Cc1ccc(S(=O)(=O)Nc2ccc3c(c2)C(=O)N([C@@H](C)CO)C[C@@H](C)[C@H](CN(C)Cc2ccc(Oc4ccccc4)cc2)O3)cc1,inactive

row,Structure (SMILES),cytotoxicity call
1,C[C@H]1C(=O)C(=O)[C@@H]2O[C@@H]2C1=O,inactive
2,CCNC(=O)C[C@@H]1C=C[C@H](NC(=O)C2CCOCC2)[C@H](CO)O1,inactive
3,COc1ccc2c3c([nH]c2c1)[C@@H](CO)N(C[C@]13CCN(CC1)CC1CCCC1)C(=O)Nc1cccc(c1)F,inactive
4,C[C@@H]1CN([C@@H](C)CO)C(=O)Cc2cc(NC(=O)Cc3ccccc3)ccc2O[C@H]1CN(C)Cc1ccc(C(F)(F)F)cc1,inactive
5,COc1ccc(S(=O)(=O)N(C)C[C@@H]2Oc3ccc(NS(C)(=O)=O)cc3CC(=O)N([C@@H](C)CO)C[C@H]2C)cc1,inactive
6,C[C@@H]1CCCCO[C@@H](CN(C)Cc2ccc(Cl)c(Cl)c2)[C@@H](C)CN([C@@H](C)CO)C(=O)c2cc(NS(=O)(=O)c3cn(C)cn3)ccc2O1,inactive
7,CCCCC1C(=O)N(c2ccccc2)N(c2ccc(O)cc2)C1=O (centres undefined),inactive
8,C[C@@H]1CCCCO[C@@H](CN(C)Cc2ccc(Cl)c(Cl)c2)[C@H](C)CN([C@H](C)CO)C(=O)c2cc(NC(=O)Nc3ccc4c(c3)OCO4)ccc2O1,inactive
9,C[C@H]1CN([C@@H](C)CO)C(=O)c2cccc(NC(=O)c3ccc(-c4nccs4)cc3)c2O[C@H]1CN(C)Cc1ccc(Oc2ccccc2)cc1,inactive
10,C[C@@H]1CN([C@H](C)CO)C(=O)c2ccccc2-c2ccccc2CO[C@@H]1CN(C)Cc1ccc(Cl)c(Cl)c1,inactive
11,Nc1nc(=O)c2c(CCc3ccc(C(=O)NC(CCC(=O)[O-])C(=O)[O-])cc3)c[nH]c2[nH]1.[Na+].[Na+] (centres undefined),inactive
12,C[C@H](CO)N1C[C@H](C)[C@@H](CN(C)Cc2ccc(Cl)c(Cl)c2)Oc2ccc(NC(=O)Nc3ccccc3)cc2CC1=O,inactive
13,Cc1ccc(S(=O)(=O)Nc2ccc3c(c2)C(=O)N([C@H](C)CO)C[C@H](C)[C@@H](CN(C)Cc2ccc(C(F)(F)F)cc2)OCCCC[C@H](C)O3)cc1,inactive
14,C[C@@H]1CCCCO[C@H](CN(C)Cc2ccc(C(F)(F)F)cc2)[C@H](C)CN([C@@H](C)CO)C(=O)c2cc(NS(=O)(=O)c3ccc(F)cc3)ccc2O1,active
15,O=C(N[C@H](c1ccc2ccccc2n1)c1cccs1)C1CCN(Cc2cccc(C(F)(F)F)c2)CC1,inactive
16,C[C@@H]1CN([C@H](C)CO)C(=O)Cc2cc(NS(=O)(=O)c3cccs3)ccc2O[C@@H]1CN(C)Cc1ccncc1,inactive
17,COc1cccc(NC(=O)N(C)C[C@H]2Oc3cc(C#Cc4ccncc4)ccc3S(=O)(=O)N([C@@H](C)CO)C[C@@H]2C)c1,active
18,C[C@H](CO)N1C[C@H](C)[C@H](CN(C)S(=O)(=O)c2ccccc2)Oc2ccc(NC(=O)CCC(F)(F)F)cc2CC1=O,inactive
19,CC(C)NC(=O)N1Cc2cc(C(=O)NC3CCCCC3)nc(-c3cccc(-c4cccnc4)c3)c2[C@H]1CCO,active
20,C[C@@H]1CN([C@H](C)CO)C(=O)c2cccc(NC(=O)Nc3ccc(C(F)(F)F)cc3)c2O[C@H]1CN(C)C(=O)Nc1ccc(C(F)(F)F)cc1,inactive
21,C=CCC[C@H](Cc1ccc(F)cc1)C(=O)OC[C@H](Cc1c[nH]c2ccccc12)NC(=O)[C@H](CC=C)CC(=O)N(CCO)Cc1ccccc1,inactive
22,CN(C)CC(=O)N1[C@@H]2c3cccc(=O)n3C[C@H]1[C@H](CO)[C@H]2C(=O)NCc1ccccc1,inactive

row,Structure (SMILES),cytotoxicity call
1,C[C@@H]1CCCCO[C@@H](CN(C)CC2CCCCC2)[C@@H](C)CN([C@@H](C)CO)C(=O)c2cc(NC(=O)Nc3ccc(F)cc3)ccc2O1,inactive
2,C[C@H]1CCCCO[C@H](CN(C)Cc2ccc(C(F)(F)F)cc2)[C@@H](C)CN([C@@H](C)CO)C(=O)c2cc(NC(=O)NC3CCCCC3)ccc2O1,inactive
3,Cn1cnc(S(=O)(=O)N2C[C@@H](O)COC[C@@H]3O[C@H](CC(=O)NCc4cccc(F)c4)CC[C@H]32)c1,inactive
4,C[C@H]1CN=C(NS(=O)(=O)c2ccccc2)N1,inactive
5,"COC1C(C(=O)O)OC(C)C(O)C1O.COC1OC(C(=O)O)C(O)C(O)C1O (centres undefined) [ALGINIC ACID [Mol Wt ~200,000; monomers shown] ]",inactive
6,CC(C)NC(=O)N(C)C[C@@H]1OCCCC[C@H](C)Oc2ccc(NC(=O)Nc3ccc(C(F)(F)F)cc3)cc2C(=O)N([C@H](C)CO)C[C@@H]1C,active
7,CN(C)CCCNC(=O)C[C@@H]1C=C[C@@H](NC(=O)Cc2cccnc2)[C@H](CO)O1,inactive
8,COc1ccc(NC(=O)Nc2cccc3c2O[C@@H](CN(C)S(=O)(=O)c2cn(C)cn2)[C@@H](C)CN([C@@H](C)CO)C3=O)cc1,inactive
9,C[C@@H]1CN([C@@H](C)CO)C(=O)c2cc(NC(=O)Cc3cn(C)c4ccccc34)ccc2O[C@@H]1CN(C)C(=O)Nc1ccc(C(F)(F)F)cc1,active
10,C[C@@H]1CN([C@H](C)CO)C(=O)Cc2cc(NS(=O)(=O)c3cn(C)cn3)ccc2O[C@H]1CN(C)S(=O)(=O)c1ccc(F)cc1,inactive
11,Nc1ncnc2c1ncn2[C@H]1O[C@@H](CO)[C@H](O)[C@@H]1S,inactive
12,COc1ccc(NC(=O)Nc2ccc3c(c2)C(=O)N([C@H](C)CO)C[C@H](C)[C@H](CN(C)Cc2ccc(Cl)c(Cl)c2)OCCCC[C@H](C)O3)cc1,active
13,C[C@H]1CN([C@@H](C)CO)C(=O)c2cc(NC(=O)Nc3ccc(C(F)(F)F)cc3)ccc2O[C@@H]1CN(C)Cc1ccc(Oc2ccccc2)cc1,inactive
14,COCCOC(=O)N1C(=O)[C@@]2(c3cc(C#Cc4ccc(OC)cc4)ccc31)[C@H](c1ccc(O)cc1)N1[C@H](c3ccccc3)[C@H](c3ccccc3)OC(=O)[C@H]1[C@@H]2C(=O)NC[C@H](O)c1ccccc1,inactive
15,C[C@H]1CN([C@@H](C)CO)C(=O)c2cccc(NC(=O)Nc3ccc(C(F)(F)F)cc3)c2O[C@H]1CN(C)Cc1ccccc1,inactive
16,COc1cccc(Nc2ncnn3ccc(CN4CC[C@@H](N)[C@H](O)C4)c23)c1,inactive
17,COc1ccc(NC(=O)N(C)C[C@H]2OCCCC[C@H](C)Oc3ccc(NS(=O)(=O)c4cccs4)cc3C(=O)N([C@@H](C)CO)C[C@H]2C)cc1,inactive
18,COc1ccc2c3c(n(c2c1)C)[C@H](CO)N(C[C@]13CN(C1)S(=O)(=O)c1cn(cn1)C)C(=O)Nc1ccc(cc1)F,inactive
19,C[C@@H]1CN([C@@H](C)CO)C(=O)c2cccc(NC(=O)CCCCCC(=O)Nc3ccccc3N)c2O[C@H]1CN(C)Cc1ccc(Cl)c(Cl)c1,inactive
20,COc1ccc(CN(C)C[C@@H]2OCCCC[C@H](C)Oc3ccc(NC(=O)Nc4ccc(C(F)(F)F)cc4)cc3C(=O)N([C@H](C)CO)C[C@@H]2C)cc1,active
